Test results reported in PubChem BioAssay.
Values without a mark were called inactive. The rule behind the calls is not given here.

Molecular target: Pantothenate synthetase (Mycobacterium tuberculosis (strain ATCC 25618 / H37Rv)) (UniProt P9WIL5)
Test: Recombinant Mtb pantothenate synthetase (PanC) inhibitors, coupled enzyme, confirmatory (AID 375);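 note: 0% = full reaction with vehicle and 100% = no enzyme background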
Details: coupled enzyme assay; at 10 µM, active compounds read high

Chain of Pantothenate synthetase (Mycobacterium tuberculosis (strain ATCC 25618 / H37Rv)) (P9WIL5 whole entry, looked up): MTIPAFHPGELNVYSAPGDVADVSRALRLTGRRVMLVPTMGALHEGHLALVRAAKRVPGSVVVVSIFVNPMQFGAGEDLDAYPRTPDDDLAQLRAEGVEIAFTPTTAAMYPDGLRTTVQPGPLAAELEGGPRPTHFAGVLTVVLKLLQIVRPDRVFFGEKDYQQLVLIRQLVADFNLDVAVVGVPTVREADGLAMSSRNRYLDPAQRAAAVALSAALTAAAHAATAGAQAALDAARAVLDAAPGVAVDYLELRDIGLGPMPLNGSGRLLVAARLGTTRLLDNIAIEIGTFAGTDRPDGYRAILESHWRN

SMILES	inhibition
COC(=O)C(C)Sc1nc2c(c(=O)n1-c1ccccc1)SCC2 (stereo not given)	0%
CC(CCc1ccccc1)NC(=O)c1ccc(Br)o1 (stereo not given)	0%
O=C(Nc1ccc(Br)cc1F)c1sccc1-n1cccc1	4%
CCc1c(C)nc(N)n2c(SCC(=O)N3CCCc4ccccc43)nnc12	2%
O=C(NCc1cccnc1)C1CCCN(S(=O)(=O)c2ccc(Cl)cc2)C1 (stereo not given)	2%
CCOC(=O)N1CCN(Cc2nc3c(c(=O)n(C)c(=O)n3C)n2Cc2ccc(F)cc2)CC1	2%
CCCSc1nnc(-c2ccccc2NC(=O)CC)c(=O)[nH]1	0%
COc1cc(OC)c2c(c1)OC(c1ccc(OC)c(OC)c1)C(O)C2=O (stereo not given)	1%
O=C1CC(c2ccccc2)NC(=O)N1 (stereo not given)	0%
CCOc1ccc(C2/C(=C(/O)c3ccc(OC)cc3)C(=O)C(=O)N2c2cc(C)on2)cc1OC (stereo not given)	0%
COc1ccc(N2CCN(c3nc4c(c(=O)[nH]c(=O)n4C)n3CCCc3ccccc3)CC2)cc1	13%
CCCc1nn(CCc2ccccn2)c(N)c1CC	6%
Cc1noc(C)c1C(=O)Nc1sc(C)c(C)c1C#N	2%
Nc1nnc(-c2cn(-c3ccccc3)nc2-c2ccccc2)o1	0%
C=CCOc1ccc(CN(C)CC(=O)N(CC(C)C)c2c(N)n(CC(C)C)c(=O)[nH]c2=O)cc1	0%
Nc1cccc2c1C(=O)N(c1ccccc1)C2=O	0%
CCOC(=O)C1CSC(CC(=O)Nc2ccc(Cl)cc2)C(=O)N1 (stereo not given)	0%
CC(=O)OCCNc1cc(N2CCN(C)CC2)c2noc3c2c1C(=O)c1ccccc1-3	0%
COC(=O)Nc1ccc(C)cc1NC(=O)OC	2%
Cn1c(=O)[nH]c(=O)c2[nH]c(CN3CCN(C(=O)c4ccco4)CC3)nc21	0%

SMILES	inhibition
CSc1nnc(-c2ccccc2)n1C	7%
Cc1ccc(C(C)C)c(OCCCN2CC(C)OC(C)C2)c1 (stereo not given)	0%
CCn1c(C(=O)OC)cc2c1ccn2-c1ccc(F)cc1	0%
CC(C(=O)N1CCCCC1)n1sc2ccccc2c1=O (stereo not given)	0%
COc1ccc(OC)c(NC(=O)CSc2nnc(Cc3cccn3C)n2-c2ccc(F)cc2)c1	0%
CC(=O)c1c(NCCc2ccccc2)cc(C)oc1=O	0%
CC(=O)Nc1nc(C)c(-c2csc(Nc3ccc(O)cc3)n2)s1	0%
Cc1nc2ccc(S(=O)(=O)NCC(=O)O)cc2s1	4%
COc1ccc(/C(O)=C2/C(=O)C(=O)N(CCN(C)C)C2c2ccccn2)cc1OC (stereo not given)	0%
CCN(CC)C(=O)C1=C(C)Nc2nnnn2C1c1cccnc1 (stereo not given)	0%
COc1ccc2cc([C@H](C)C(=O)O)ccc2c1	0%
N#Cc1c2n(c(=O)[nH]c1=O)CCCCC2	0%
OC1C[N+]2(CCCCC2)C1	0%
CCOc1ccc(C2CC(=O)NC3=C2C(=O)CCC3)cc1Cl (stereo not given)	0%
Cc1cccc(OCC(=O)Nc2ccc(N3CCCC3)cc2)c1C	0%
COCCCNCC(=O)Nc1ccc(OC(F)(F)F)cc1	3%
O=C1CSC(c2cccc(F)c2)N1c1ccccc1F (stereo not given)	2%
CC(C)Oc1cccc(-c2cc(C(=O)N3CCN(S(C)(=O)=O)CC3)c3ccccc3n2)c1	5%
C[C@]12CCC(=O)C=C1CC[C@@H]1[C@@H]2[C@@H](O)C[C@@]2(C)[C@H]1CC[C@]2(O)C(=O)CO	0%
O=C(CN1CCN(c2nc(-c3ccccc3)cs2)CC1)Nc1ccc2c(c1)OCO2	4%
